From PubChem BioAssay
IL2 activator = qHTS of IL-2 Activators; AID 652025, 2013; 0.065% of 360,000 active; IL-2 activation reporter assay, cell-based qHTS; stimulated with anti-CD3/CD4/CD28 beads; in transgenic mouse T cells; activation, % (series mostly up to about 46 µM); in the data active means activation above about 50%; inconclusive means mostly about 30% to 49%; further: 0% is about no effect
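Screening format: compound pinned onto unstimulated transgenic mouse T cells, 60 min incubation, then anti-CD3/anti-CD4/anti-CD28 bead stimulation for 18 hours at 37 degrees C, followed by EGFP and DsRed detection.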
Vif-A3F inh = qHTS for Inhibitors of Vif-A3F Interactions: qHTS; HeLa A3F-eYFP + Vif (tagged APOBEC3F with the HIV-1 protein that degrades it), YFP fluorescence increase; Potency, µM (doses to about 46.1 µM), inactives show at the highest dose activity, negative = active; 0.2% of 390,000 active; AID 602313, 2012; further: potency means the concentration at half of the fitted maximal effect; % of control where 0% means no effect; nearly all actives have a fitted effect of over 65% in size
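HeLa cells stably expressing Vif plus C-terminally eYFP-tagged A3F were seeded, incubated overnight at 37 deg C, dosed with compound, incubated overnight again at 37 deg C. Yellow fluorescence (Ex 488/Em 500-530) reported blocked Vif-mediated A3F-eYFP degradation.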
Vif-APOBEC3G blk = qHTS for Inhibitors of Vif-A3G Interactions: qHTS. DNA dC->dU-editing enzyme APOBEC-3G (Homo sapiens), Q9HC16. HeLa A3G-eYFP + Vif (tagged APOBEC3G with the HIV-1 protein that degrades it), YFP fluorescence, overnight. Potency, µM (titrated, usually from 46.1 µM), without a hit: top-dose activity, negative = active, most hits filed as inhibitors. 0.076% of 410,000 active; further: potency means the concentration at half of the fitted maximal effect; on the % scale 0 is the no-effect control and ±100 the full control effect; nearly all actives have a fitted effect of over 60% in size
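HeLa cells stably expressing Vif and C-terminally eYFP-tagged A3G, seeded overnight at 37 deg C, then exposed to compound by pintool overnight at 37 deg C. Rise in yellow fluorescence (Ex 488/Em 500-530, Acumen) marks blocked Vif-driven A3G degradation.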
KAT2A inh = qHTS Assay for Inhibitors of GCN5L2. Potency, µM (highest dose often 58.9 µM), for the others: at the highest dose activity change, negative = inhibition, actives largely listed as inhibitors. 0.21% of 390,000 active. AID 504327, 2011. GCN5L2 HAT assay, ThioGlo1 CoA-SH fluorescence; further: potency means the concentration at half of the fitted maximal effect; on the % scale 0 is the no-effect control and ±100 the full control effect
Target sequence (Q92830 whole entry, looked up): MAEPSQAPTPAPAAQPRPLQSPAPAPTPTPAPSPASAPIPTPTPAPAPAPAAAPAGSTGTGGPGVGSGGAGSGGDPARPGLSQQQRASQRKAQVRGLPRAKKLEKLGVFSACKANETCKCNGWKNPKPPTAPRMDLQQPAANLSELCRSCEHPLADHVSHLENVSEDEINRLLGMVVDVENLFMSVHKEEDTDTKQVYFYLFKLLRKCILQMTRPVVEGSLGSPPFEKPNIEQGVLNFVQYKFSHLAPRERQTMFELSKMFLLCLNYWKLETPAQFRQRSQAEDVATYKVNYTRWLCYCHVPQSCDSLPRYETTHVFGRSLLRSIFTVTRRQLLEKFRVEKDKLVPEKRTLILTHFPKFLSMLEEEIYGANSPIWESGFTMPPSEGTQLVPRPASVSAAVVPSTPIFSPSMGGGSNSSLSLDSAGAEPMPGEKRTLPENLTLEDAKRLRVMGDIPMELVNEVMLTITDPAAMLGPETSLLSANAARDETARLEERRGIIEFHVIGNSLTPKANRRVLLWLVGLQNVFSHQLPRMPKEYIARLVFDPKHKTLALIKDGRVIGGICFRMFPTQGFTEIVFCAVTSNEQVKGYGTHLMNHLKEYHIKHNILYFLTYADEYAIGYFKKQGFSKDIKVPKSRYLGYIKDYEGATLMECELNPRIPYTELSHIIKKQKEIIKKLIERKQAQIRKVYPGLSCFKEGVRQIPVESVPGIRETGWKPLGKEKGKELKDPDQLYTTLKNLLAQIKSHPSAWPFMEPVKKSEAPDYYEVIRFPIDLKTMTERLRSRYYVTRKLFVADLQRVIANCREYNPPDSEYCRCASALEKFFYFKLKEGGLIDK
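Titration-based screen in which CoA formation is detected via maleimide probe ThioGlo1 (50uM) turning fluorescent on thiol reaction; substrates H3(1-25) 75uM and acetyl-CoA 70uM, GCN5L2 20nM, 20 min incubation at room temperature.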
RGS12 GoLoco inh = qHTS Assay for Inhibitors of RGS12 GoLoco Motif Activity (Red Fluorophore). Guanine nucleotide-binding protein G(i) subunit alpha-1 (Homo sapiens), P63096. Gai1:RGS12 GoLoco peptide FP, rhodamine, 10 min. Potency, µM (top dose mostly 61.6 µM), for the others: top-dose activity, negative = inhibition, hits mostly inhibitors. 0.44% of 230,000 active. AID 880, 2007; active means well fitted inhibition curve with a large enough effect, not every such curve was filed as active; inactive means no such curve, though single readings can be large or run the other way; further: potency means the concentration at half of the fitted maximal effect; on the % scale 0 is the no-effect control and ±100 the full control effect; nearly all actives have a fitted effect of over 30% in size
PKM2 activator = qHTS Assay for Activators of Human Muscle isoform 2 Pyruvate Kinase; Pyruvate kinase PKM (Homo sapiens), P14618; purified PKM2, Kinase-Glo ATP luminescence, activation; response scale: 0% is enzyme alone, no compound; Potency, µM (titrated, usually from 57.5 µM), inactives show at the top dose activation, actives largely listed as activators; 0.34% of 260,000 active; AID 1631, 2009; further: potency means the concentration at half of the fitted maximal effect; on the % scale 0 is the no-effect control and ±100 the full control effect; nearly all actives have a fitted effect of over 55% in size
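Purified hPK-M2 (>95%) run at intermediate activity with 0.1 mM ADP and 0.5 mM PEP in 50 mM imidazole pH 7.2, KCl, MgCl2; 1 h room temperature. ATP formed read by Kinase-Glo luminescence; normalized to uninhibited and no-enzyme controls.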
Active calls of the source: *; i = inactive; ? = inconclusive; / = no result given; ! = a repeat was not active; [ ] = dose if it differs, or a comment. This is a sample that favours compounds with a hit; in the whole collection about 0.77% have one here. Unless noted, the call rests on the fitted dose curve; in most records, active means well fitted curve in the direction sought with a large enough effect; inconclusive means small, poorly fitted or top-dose-only effect, or another doubt; inactive means no such curve, though single readings can be large; an effect the other way counts as inactive or inconclusive.

SMILES	IL2 activator	Vif-A3F inh	Vif-APOBEC3G blk	KAT2A inh	RGS12 GoLoco inh	PKM2 activator
Cc1ccc(C)c(OCC(=O)N/N=C/c2ccc(N3CCOCC3)cc2)c1	-1	-14%	-5%	/	/	/
Cc1cc2c(cc1S(=O)(=O)Nc1ccc(F)cc1)n(C)c(=O)c(=O)n2C	6	10%	-38%	-38%	/	2.5µM*
COc1cc(/C=C2\SC(=Nc3ccccc3OC)NC2=O)ccc1O	0	?	?	-3%	/	0%
COc1ccc2nc(C)cc(SCC(=O)N/N=C/c3ccc(O)c(O)c3)c2c1	-3	-2%	?	-4%	12%	25µM*
O=C(NN=Cc1c(O)ccc2ccccc12)c1ccc2c(c1)OCO2	0	7.9µM*	?	-7%	/	/
CC1CCCC(NC(=O)COC(=O)CSc2ccc3ccccc3c2)C1C (centres undefined)	0	17%	-4%	-8%	-6%	-4%
c1nc(NC2CCNCC2)c2cc(-c3ccoc3)ccc2n1	/	/	/	20µM*	13%	/
COc1cc(/C=C2\C(=N)N3N=C(S(C)(=O)=O)SC3=NC2=O)ccc1OC(=O)c1ccco1	2	7.1µM*	-1%	-18%	/	/
O=C(O)c1cc(O)c2c(c1)[C@H]([C@H]1c3cc(C(=O)O)cc(O)c3C(=O)c3c(O[C@@H]4OC(CO)C(O)C(O)C4O)cccc31)c1cccc(O[C@@H]3OC(CO)C(O)C(O)C3O)c1C2=O (some centres undefined)	/	/	/	1.8µM*	7.9µM*	/
COc1ccc(C2C(C(=O)NCC3CCCO3)CCC(=O)N2c2ccc3c(c2)OCO3)cc1 (centres undefined)	1	-3%	-2%	2%	-2%	21%
CCCc1nc2oc3c(=O)[nH]cnc3c2c2c1CCCC2	-1	-7%	0%	-7%	10%	6%
COc1cc(/C=C2\SC(=S)N(NC(=O)c3ccccc3OC)C2=O)ccc1O	1	22µM*	-3%	-15%	/	/
Cc1ccc(-c2nc3ccccc3n2C)o1	-2	-1%	-6%	-3%	-16%	-71%
Cn1c(N)c(-c2ccccc2)c2ccc([N+](=O)[O-])cc2c1=O	3	?	8.9µM*	-2%	/	-2%
Cc1ccc(-c2noc(-c3cccnc3NCc3ccco3)n2)cc1	/	-3%	1%	-4%	/	/
Cc1cccn2c(=O)c3cc(C(=O)NC4CCCCC4)c(=N)n(Cc4ccccc4)c3nc12	-5	2%	-8%	16µM*	/	23%
Cc1cc2c(cc1S(=O)(=O)NCc1ccccc1Cl)OCC(=O)N2	/	-8%	-3%	-12%	/	/
O=C(CSc1n[nH]c(-c2cccs2)n1)N1CCCC1	0	-2%	-13%	-3%	/	/
CC(C)[C@H](NC(=O)[C@H](CCCN=C(N)N)NC(=O)NC(Cc1ccccc1)C(=O)O)C(=O)NC(C=O)CCCN=C(N)N (some centres undefined)	1	-5%	-6%	-2%	11%	1%
O=C(N=c1ccn(-c2nc3ccccc3nc2NS(=O)(=O)c2ccccc2)cc1)c1cccs1	?	25µM*	?	-21%	11%	0%
COc1cccc(/C=C/C(=O)c2c(O)cc(C)oc2=O)c1O	1	-5%	?	-7%	55%	-8%
COc1ccccc1C(=O)NNC(=O)c1ccccc1F	-2	5%	0%	4%	0%	-1%
COc1ccc2c(C=Nc3c(C)n(C)n(-c4ccccc4)c3=O)c(O)n(Cc3ccco3)c(=O)c2c1	65*!	?	-1%	-4%	7%	5%
Cc1ccc(C(=O)C[n+]2cc(-c3ccc(C)cc3)n3c2CCCCC3)cc1	-1	1%	-6%	?	-36%	-22%
COc1ccc(-c2cc3ccc(O)c(CN4CCCC4)c3oc2=O)cc1OC	/	1%	3%	14µM*	/	/
SMILES	IL2 activator	Vif-A3F inh	Vif-APOBEC3G blk	KAT2A inh	RGS12 GoLoco inh	PKM2 activator
Cc1nc(Nc2ccc(Cl)cc2)cc(-c2ccccc2)n1	/	?	-19%	-20%	/	/
Nc1ccccc1/C=C/c1ccnc2ccccc12	/	/	13µM*	/	/	/
CCOC(=O)c1ccc(Nc2nc3ccccc3nc2NS(=O)(=O)c2ccc(Cl)cc2)cc1	/	7.1µM*	-27%	-6%	/	/
Cc1c2cc(O)c(=O)cc-2oc2cc(O)c(O)cc12	9	?	3%	?	7.9µM*	?
On1cnnc1-c1ccccc1	-3	4%	1%	3%	-8%	-12%
NNC(=S)Nc1c(F)cc(F)cc1Br	-2	11µM*	0%	-12%	-7%	-6%
Oc1cccc(/C=N/n2c(C3CCCCC3)n[nH]c2=S)c1	-2	-5%	-2%	5%	/	/
CCc1cc(=O)oc2c3c(cc(OCC(=O)NCCCC(=O)O)c12)OC(C)(C)CC3	-1	0%	2%	10µM*	/	/
CN(C)C(CNC(=O)C1CCCN1C(=O)c1cccs1)c1ccccc1 (centres undefined)	0	4%	0%	-5%	/	/
Cc1nc2ccc(NC(=O)c3ccc(Cl)c([N+](=O)[O-])c3)cc2s1	-1	0%	0%	2%	5%	-6%
COc1cc(/C=C2\SC(=S)N(NC(=O)c3ccc(O)c(OC)c3)C2=O)ccc1O	0	10µM*	-19%	?	/	/
C=CCc1cccc(CNc2nc3ccccc3n2C)c1O	0	0%	2%	-9%	/	32µM*
CC(NC(=O)Cc1ccccc1)c1ccccc1 (centres undefined)	0	6%	-2%	2%	/	0%[11.5 µM]
O=C(O)/C(Cc1ccnc2ccccc12)=N\O	/	/	/	/	1%[14.2 µM]	/
Cc1noc(C)c1CS(=O)(=O)c1ccc(Br)cc1	1	6%	-1%	38%	-6%	-3%
O=C1C=CC(=O)C2=C1C1c3ccccc3C2c2ccccc21	/	/	/	/	18µM*	-49%
COc1ccc(CN(CC(=O)NC2CCCC2)C(=O)CCC(=O)Nc2nc(C)cs2)cc1	0	-4%	2%	-1%	/	5%
Cc1cc2nc(CCl)cc(=O)n2[nH]1	2	-5%	3%	?	6%	0%
COc1cc(OC)c(-c2c3cc(O)c(=O)cc-3oc3cc(O)c(O)cc23)cc1OC	-1	?	7%	4%	i	-8%
COc1ccccc1NS(=O)(=O)c1cc(NC(=O)c2ccccc2C)ccc1N1CCOCC1	-3	-6%	-2%	/	/	/
